In PubChem BioAssay AID504904 (The Scripps Research Institute Molecular Screening Center, 2011):
This is one part of the list. Active and inactive are the calls of the source. Cut-off read from the data, not from the text of the source: active = activation above about 18%; inactive = the rest.

Each molecule was assayed against Mu-type opioid receptor (Homo sapiens) + Delta-type opioid receptor (Homo sapiens) (UniProt P35372+P41143) (assay: OPRM1-OPRD1 heterodimer formation agonism – cell-based, luminescence, confirmation (AID 504904;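 note: 0% = vehicle-treated cells and 100% = reference agonist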)). Conditions: cells, MOR-DOR heterodimerization, luminescence complementation; at 9.3 µM; stronger effect = higher value.
Sequence of Mu-type opioid receptor (Homo sapiens) + Delta-type opioid receptor (Homo sapiens) (P35372 whole entry, looked up): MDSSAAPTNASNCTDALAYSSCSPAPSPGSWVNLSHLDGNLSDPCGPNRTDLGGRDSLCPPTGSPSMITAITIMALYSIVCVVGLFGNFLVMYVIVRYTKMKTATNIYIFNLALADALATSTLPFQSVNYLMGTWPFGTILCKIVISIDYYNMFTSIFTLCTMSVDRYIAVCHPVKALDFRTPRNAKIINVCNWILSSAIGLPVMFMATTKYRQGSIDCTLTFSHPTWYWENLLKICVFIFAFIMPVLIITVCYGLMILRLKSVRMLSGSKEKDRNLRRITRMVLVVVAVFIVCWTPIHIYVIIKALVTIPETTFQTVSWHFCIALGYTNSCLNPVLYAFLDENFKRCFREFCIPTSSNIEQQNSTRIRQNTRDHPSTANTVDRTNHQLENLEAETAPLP
Sequence of Mu-type opioid receptor (Homo sapiens) + Delta-type opioid receptor (Homo sapiens) (P41143 whole entry, looked up): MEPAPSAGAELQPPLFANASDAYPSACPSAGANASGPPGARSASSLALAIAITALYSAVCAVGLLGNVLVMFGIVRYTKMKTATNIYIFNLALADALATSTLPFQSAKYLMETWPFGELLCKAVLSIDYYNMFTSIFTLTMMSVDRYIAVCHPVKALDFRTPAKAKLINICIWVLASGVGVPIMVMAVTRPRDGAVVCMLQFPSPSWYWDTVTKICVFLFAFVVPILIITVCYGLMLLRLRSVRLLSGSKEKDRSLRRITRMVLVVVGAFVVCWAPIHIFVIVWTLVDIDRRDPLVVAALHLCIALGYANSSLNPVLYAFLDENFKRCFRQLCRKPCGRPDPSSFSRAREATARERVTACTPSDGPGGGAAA

activation, active:
COc1ccc(C(CNCC(=O)Nc2ccccc2F)N(C)C)cc1 (stereo unspecified) 145%
Cc1ccc(S(=O)(=O)N(CC(=O)Nc2cccnc2)c2ccc(Br)cc2)cc1 20.6%
COc1ccc(SC[C@H](Cc2ccccc2)N2CCN(CCc3ccccc3)CCC2=O)cc1 28.3%
CCOC(=O)c1c(C)[nH]c2c1-c1ccccc1C(=O)C2=O 18.7%
COc1cc(C(=O)OC(C)C(=O)NCC2CCCCC2)cc(NC(=O)c2ccco2)c1OC (stereo unspecified) 213%
CN1C(CC(=O)Nc2ccc(Br)cc2)c2ccccc2CC1(C)C (stereo unspecified) 89.7%
Cc1ccc(CN(C(=O)c2sc3ccccc3c2Cl)C2CCS(=O)(=O)C2)cc1 (stereo unspecified) 24.1%

activation, inactive:
CC(c1cccnc1)N(CCN(C)C)C(=O)Nc1ccc(Cl)c(Cl)c1 (stereo unspecified) -0.05%
O=C(NCc1cn2ccsc2n1)Nc1ccc(Cl)cc1 7.03%
CN(CC(=O)Nc1ccc(Cl)cc1)C(=O)c1ccc(COc2ccccc2)cc1 0.49%
Cc1ccc(CNC(=O)CC(NC(=O)c2ccccc2)c2ccccc2)cc1 (stereo unspecified) -2.24%
O=C(Nc1ccc(OC(F)(F)F)cc1)c1ccc2c(c1)no[n+]2[O-] 13.3%
CCC(C(=O)OCC(=O)Nc1ccc(C(=O)Nc2ccc(OC)cc2)cc1)c1ccccc1 (stereo unspecified) 4.73%
CN(C)C(CNC(=O)c1ccc(S(=O)(=O)NCc2ccco2)cc1)c1ccccc1 (stereo unspecified) 16.7%
CN1CCN(c2ccc([N+](=O)[O-])c(Sc3nc4ccccc4[nH]3)c2)CC1 1.22%
Cc1ccc(Nc2ccccc2N)cc1 3.92%
CCNS(=O)(=O)c1ccc(NC(=O)Nc2cccc(OC)c2)cc1 3.23%
Cc1ccc(-n2c(SCC(=O)NCCC3=CCCCC3)nc3n[nH]c(C)c3c2=N)cc1Cl 2.44%
COc1ccccc1C(CNC(=O)c1ccc(C)c(S(=O)(=O)N2CCCCC2)c1)N(C)C (stereo unspecified) 3.98%
C=C(C)COc1ccc(-c2n[nH]c(C)c2-c2ccccc2)c(O)c1 13.3%
O=C(NC1=CC(=O)c2ccccc2C1=O)c1ccccc1 7.9%
